Hits are enriched below; roughly 27% of the tested compounds scored in any of these assays.
CYP2C9 activ = human CYP2C9 activators, primary screen, biochemical, luminescence | Cytochrome P450 2C9 (Homo sapiens), P11712 | recombinant CYP2C9, luciferin-H conversion; active compounds read high; factor 1 = untreated enzyme, 0 = blocked | activation factor at 5 µM | 96,000 compounds, 1.4% hits | AID 1024, 2008;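 active means activation factor of 2 or more for CYP2C9 at a 5 µM dose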;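 further: 0 = sulfaphenazole-blocked wells and 1 = vehicle-only wells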
Target sequence (P11712 whole entry, looked up): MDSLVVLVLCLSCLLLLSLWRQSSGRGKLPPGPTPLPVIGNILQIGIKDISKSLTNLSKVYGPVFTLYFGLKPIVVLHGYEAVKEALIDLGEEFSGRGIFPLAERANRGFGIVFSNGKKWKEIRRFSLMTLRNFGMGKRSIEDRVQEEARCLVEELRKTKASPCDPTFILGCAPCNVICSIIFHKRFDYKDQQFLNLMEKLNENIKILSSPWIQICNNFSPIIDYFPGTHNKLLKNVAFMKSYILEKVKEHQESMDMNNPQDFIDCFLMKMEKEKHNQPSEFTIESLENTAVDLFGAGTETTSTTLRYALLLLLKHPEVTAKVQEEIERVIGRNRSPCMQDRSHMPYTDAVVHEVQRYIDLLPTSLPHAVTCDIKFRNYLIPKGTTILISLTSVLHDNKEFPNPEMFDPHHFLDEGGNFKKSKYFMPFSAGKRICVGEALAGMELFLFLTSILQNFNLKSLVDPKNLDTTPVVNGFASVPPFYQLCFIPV
CYP2C19 activ = human CYP2C19 activators, primary screen, biochemical, luminescence | recombinant CYP2C19, luciferin-H EGE luminescence; active compounds read high; 0 = fully inhibited enzyme, 1 = untreated enzyme | 96,000 tested, under 10 active | Cytochrome P450 2C19 (Homo sapiens), P33261 | activation factor at 5 µM;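 active means activation factor of at least 2 at 5 µM in the primary screen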;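 further: 0 = wells with 2.5 mM tranylcypromine and 1 = vehicle-only wells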
CYP2C9 inh = blockers of cytochrome P450 2C9 activity – biochemical, luminescence, ADME assay, primary screen | 96,000 compounds, 20% hits | CYP2C9 Supersomes, luciferin-H conversion | inhibition, % at 5 µM | P11712;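 active means blocking of liver enzyme CYP2C9 beyond about 50% at 5 µM, limit read from the data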
CYP2C19 inhib = blockers of cytochrome P450 2C19 activity – biochemical, luminescence, ADME assay, primary screen; P33261; CYP2C19 Supersomes, luciferin-H EGE luminescence, 30 min; inhibition, % at 5 µM; 96,000 compounds, 21% hits; AID 778, 2007;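 active means CYP2C19 inhibition above a set limit at 5 µM in the primary screen, cut at about 50% in these data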;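 further: plate controls were negative control wells for no effect and 2.5 mM tranylcypromine positive control for full effect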
Cav32 inh = Cav3.2 calcium influx blockers – cell-based, Fluo-4 calcium fluorescence, FDSS, MLSMR library, primary screen; Voltage-dependent T-type calcium channel subunit alpha-1H (Homo sapiens), O95180; Cav3.2-expressing cells; active compounds read low; B-score at 10 µM; 100,000 compounds, 4% hits;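 active means single-dose well whose peak fluorescence ratio is a statistical outlier from its plate by either plate-standardised score or position-corrected B-score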
* marks the source's active call; other numbers are inactive results.

`CC(=NCc1cccnc1)C1=C(O)c2ccccc2C1=O` gave CYP2C9 activ 0.7, CYP2C19 activ 0.6, CYP2C9 inh 26, CYP2C19 inhib 38 and Cav32 inh 0.69.
For COC(=O)CSc1nc(N)c(C#N)c(-c2ccco2)c1C#N the results were CYP2C9 activ 0.8, CYP2C19 activ 1.1, CYP2C9 inh 15, CYP2C19 inhib -7 and Cav32 inh -0.15.
Screening COc1ccc(-n2nc(C(=O)NCC(=O)NCC3CCCO3)c3ccccc3c2=O)cc1Cl (centres undefined) returned CYP2C9 activ 0.4, CYP2C19 activ 0.8, CYP2C9 inh 60*, CYP2C19 inhib 15 and Cav32 inh -0.03.
For O=S(=O)(c1ccc(-c2nnc(SCc3ccccc3)o2)cc1)N1CCCC1 the results were CYP2C9 activ 0.7, CYP2C19 activ 0.9, CYP2C9 inh 33, CYP2C19 inhib 13 and Cav32 inh -0.19.
`Cc1cc(C)cc(OCC(=O)N(Cc2cccs2)C2CCS(=O)(=O)C2)c1` (centres undefined) gave CYP2C9 activ 0.5, CYP2C19 activ 0.2, CYP2C9 inh 54*, CYP2C19 inhib 82* and Cav32 inh 0.37.
Screening Cc1ccc(-c2nc3cc(NC(=O)C(C)C)ccc3o2)cc1 returned CYP2C9 activ 1, CYP2C19 activ 1, CYP2C9 inh -2, CYP2C19 inhib -2 and Cav32 inh 0.0093.
O=C(CCCCn1c(=O)c2ccccc2n(Cc2ccc(Cl)cc2)c1=O)NCc1ccco1 was read as CYP2C9 activ 0.7, CYP2C19 activ 0.8, CYP2C9 inh 30 and CYP2C19 inhib 18.
For COc1ccccc1OCC(O)CN1C(=O)NC(C)(C)C1=O (centres undefined) the results were CYP2C9 activ 0.6, CYP2C19 activ 0.5, CYP2C9 inh 36, CYP2C19 inhib 50 and Cav32 inh 0.0017.
Screening COc1cccc(C(=O)N(Cc2nc(-c3ccc(C)cc3)no2)C(C)C)c1 returned CYP2C9 activ 0.6, CYP2C19 activ 0.9, CYP2C9 inh 41, CYP2C19 inhib 12 and Cav32 inh -0.13.
Screening CN(CC(=O)N1CCCC1)S(=O)(=O)c1cc(Cl)ccc1Cl returned CYP2C9 activ 2.4*, CYP2C19 activ 0.8, CYP2C9 inh -141, CYP2C19 inhib 19 and Cav32 inh 1.8.
Screening Cc1cc(Br)ccc1OCC(=O)N(Cc1nc(-c2ccccc2)no1)C(C)C returned CYP2C9 activ 0.6, CYP2C19 activ 0.7, CYP2C9 inh 38, CYP2C19 inhib 28 and Cav32 inh -4.8*.
O=S(=O)(NCC1CCCO1)c1ccc(Br)s1 (centres undefined) was read as CYP2C9 activ 1.1, CYP2C19 activ 0.3, CYP2C9 inh -15, CYP2C19 inhib 71* and Cav32 inh -3.5.
Screening O=C(CNC(=O)C1CCCCC1)Nc1ccc(Cl)cc1 returned CYP2C9 activ 0.7, CYP2C19 activ 0.6, CYP2C9 inh 25, CYP2C19 inhib 43 and Cav32 inh 1.7.
Screening CC(C)Cn1c(C(C)C)nc([N+](=O)[O-])c1Sc1ccc(Cl)cn1 returned Cav32 inh -5.8*.
For O=C(CCS(=O)(=O)c1cccs1)Nc1ccc(C(=O)NCc2ccccc2)cc1 the results were CYP2C9 activ 0.4, CYP2C19 activ 0.2, CYP2C9 inh 60*, CYP2C19 inhib 78* and Cav32 inh 0.54.
For C[C@@H]1CC[C@@]2(O[C@@H](CCO)C[C@H](O)[C@H]2O)O1 the results were Cav32 inh -0.21.
Screening NC(=O)NC(c1ccccc1)c1ccccc1 returned CYP2C9 activ 0.7, CYP2C19 activ 0.2, CYP2C9 inh 28, CYP2C19 inhib 80* and Cav32 inh -0.02.
`CC(C)(NO)/C(=N/O)c1cccs1` gave CYP2C9 activ 1, CYP2C19 activ 1, CYP2C9 inh -4, CYP2C19 inhib 2 and Cav32 inh -0.037.
COc1ccccc1NC(=O)N(Cc1ccc2c(c1)OCO2)Cc1nc2ccccc2c(=O)[nH]1 was read as CYP2C9 activ 1, CYP2C19 activ 1, CYP2C9 inh 0, CYP2C19 inhib 3 and Cav32 inh 0.59.
For O=c1cc(-c2ccccc2)[nH]n1-c1nc2ccccc2[nH]1 the results were CYP2C9 activ 0.4, CYP2C19 activ 0.9, CYP2C9 inh 56*, CYP2C19 inhib 5 and Cav32 inh -5.6*.
`COC(=O)c1sc(NC(=O)c2ccc(Cn3cc(Cl)cn3)o2)c(C#N)c1C` gave CYP2C9 activ 0.3, CYP2C19 activ 0.5, CYP2C9 inh 75*, CYP2C19 inhib 47 and Cav32 inh -3.7*.
`COc1ccccc1-c1cc(C(=O)N/N=C/C=C/c2ccccc2[N+](=O)[O-])c2ccccc2n1` gave CYP2C9 activ 0.3, CYP2C19 activ 0.8, CYP2C9 inh 66*, CYP2C19 inhib 21 and Cav32 inh -4.1*.
Screening Cc1cc(NC(=O)CSc2nnc(Cc3ccccc3)o2)no1 returned CYP2C9 activ 0.9, CYP2C19 activ 1.1, CYP2C9 inh 6, CYP2C19 inhib -9 and Cav32 inh 1.4.
Screening CCOC(=O)Cn1nnnc1CN(CCc1ccccc1)Cc1cc2cc(CC)ccc2[nH]c1=O returned CYP2C9 activ 0.3, CYP2C19 activ 0.6, CYP2C9 inh 72*, CYP2C19 inhib 44 and Cav32 inh -4.4*.
For O=C(O)CCNS(=O)(=O)c1ccc(Oc2ccccc2)cc1 the results were CYP2C9 activ 0.9, CYP2C19 activ 1, CYP2C9 inh 12, CYP2C19 inhib 0 and Cav32 inh -0.012.
Screening Cc1cc(C(=O)OCC(=O)NCCc2ccccc2)c(C)o1 returned CYP2C9 activ 0.1, CYP2C19 activ 0.2, CYP2C9 inh 88*, CYP2C19 inhib 76* and Cav32 inh -0.85.
CN(C)c1nc2n(c(=S)n1)CCS2 was read as CYP2C9 activ 1.1, CYP2C19 activ 1, CYP2C9 inh -9, CYP2C19 inhib -3 and Cav32 inh -0.32.
Screening CCn1c(=O)c(C(=O)CN2CC(C)OC(C)C2)c(N)n(Cc2ccccc2)c1=O (centres undefined) returned CYP2C9 activ 0.9, CYP2C19 activ 1, CYP2C9 inh 10, CYP2C19 inhib 4 and Cav32 inh 0.13.
O=C(NCC12CC3CC(CC(C3)C1)C2)c1nn2c(c1Cl)NC(c1ccco1)CC2C(F)(F)F (centres undefined) was read as CYP2C9 activ 1.1, CYP2C19 activ 1, CYP2C9 inh -7, CYP2C19 inhib -1 and Cav32 inh 0.72.
